# PME-1 primary – PME-1 inhibitors via competitive probe labeling, primary screen, biochemical, fluorescence polarization, FP-Rh probe, HTS; recombinant PME-1; inhibition, % at 5.9 µM; actives 0.53% (n = 320,000); AID 2130, 2009;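 active = inhibition above the campaign mean of all compounds plus 3 SD, cut at about 26% in these data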;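 also: competitive labeling of PME-1 active site by serine hydrolase directed probe; 0% = PME-1 with DMSO and 100% = wells lacking PME-1 enzyme; inhibitors block probe labeling so polarization falls and inhibition rises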
# Target sequence (Q9Y570 whole entry, looked up): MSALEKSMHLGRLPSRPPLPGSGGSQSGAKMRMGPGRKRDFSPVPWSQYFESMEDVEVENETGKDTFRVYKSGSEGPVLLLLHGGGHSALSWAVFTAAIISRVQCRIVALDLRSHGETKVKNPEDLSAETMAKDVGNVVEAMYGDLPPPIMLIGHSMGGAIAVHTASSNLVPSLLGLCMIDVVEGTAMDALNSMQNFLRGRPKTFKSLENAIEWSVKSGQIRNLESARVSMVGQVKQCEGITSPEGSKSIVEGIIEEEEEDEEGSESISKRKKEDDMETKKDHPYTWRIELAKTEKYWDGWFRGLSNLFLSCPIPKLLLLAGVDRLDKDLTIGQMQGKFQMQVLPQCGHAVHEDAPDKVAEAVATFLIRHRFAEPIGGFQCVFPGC
# pPAFAH FP inh – pPAFAH enzyme inhibitors, primary screen, biochemical, fluorescence polarization, human | actives 1.5% (n = 330,000) | recombinant pPAFAH, FP-rhodamine probe fluorescence polarization | Platelet-activating factor acetylhydrolase (Homo sapiens), Q13093 | inhibition, % at 3.39 µM | AID 463082, 2010;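 active = inhibition above the mean inhibition across the screen plus 3 SD, cut at about 25% in these data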;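 also: inhibitors block binding of the rhodamine activity-based probe so polarization drops; 0% = enzyme with DMSO and 100% = wells lacking pPAFAH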
# PAFAH1B2 inh – PAFAH1B2 enzyme inhibitors, primary screen, biochemical, fluorescence polarization, human; Platelet-activating factor acetylhydrolase IB subunit alpha2 (Homo sapiens), P68402; recombinant PAFAH1B2, FP-rhodamine activity probe; inhibition, % at 3.39 µM; actives 1.2% (n = 340,000); AID 492953, 2010;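 active = inhibition above the mean of all tested compounds plus 3 SD, cut at about 24% in these data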;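 also: 0% = enzyme with DMSO and 100% = wells lacking PAFAH1B2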
# Fam108B inh – mouse Fam108B serine hydrolase inhibitors, primary screen, counter-screen for RBBP9 inhibitor project, biochemical, fluorescence polarization | recombinant Fam108B, FP-Rh probe fluorescence polarization | inhibition, % at 9.51 µM | actives 0.33% (n = 300,000);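 active = inhibition above the screen mean inhibition plus 3 SD, computed separately per campaign, cut at about 18% in these data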;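 also: inhibitors lower polarization as less probe binds the enzyme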
# PAFAH2 FP inh – PAFAH2 enzyme inhibitors, primary screen, biochemical, fluorescence polarization, human | recombinant PAFAH2, FP-rhodamine activity probe | inhibition, % at 3.39 µM | actives 0.99% (n = 340,000);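 active = inhibition above the mean over all tested compounds plus 3 SD, cut at about 30% in these data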;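 also: inhibitors block probe labeling of enzyme so polarization drops; 0% = enzyme with DMSO and 100% = wells lacking PAFAH2 protein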
# PAFAH1B3 FP inh – PAFAH1B3 enzyme inhibitors, primary screen, biochemical, fluorescence polarization, human | AID 492972, 2010 | inhibition, % at 3.39 µM | Platelet-activating factor acetylhydrolase IB subunit alpha1 (Homo sapiens), Q15102 | recombinant PAFAH1B3, FP-rhodamine probe | actives 0.28% (n = 340,000);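 active = inhibition above the screen-wide average of all tested compounds plus 3 SD, cut at about 25% in these data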;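 also: 0% = enzyme with DMSO only and 100% = wells lacking PAFAH1B3 protein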
# Target sequence (Q15102 whole entry, looked up): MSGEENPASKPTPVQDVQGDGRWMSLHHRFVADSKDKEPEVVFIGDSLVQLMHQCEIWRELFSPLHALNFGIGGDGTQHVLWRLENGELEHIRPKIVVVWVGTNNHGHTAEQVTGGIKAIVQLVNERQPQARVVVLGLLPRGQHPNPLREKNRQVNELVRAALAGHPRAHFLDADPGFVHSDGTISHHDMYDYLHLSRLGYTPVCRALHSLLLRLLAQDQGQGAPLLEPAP
# Numbers without * were called inactive; . = no result given. In the library only some 2.8% were active in any assay of this set; here they are far more common.
SMILES,PME-1 primary,pPAFAH FP inh,PAFAH1B2 inh,Fam108B inh,PAFAH2 FP inh,PAFAH1B3 FP inh
COc1ccccc1CNC(=O)CN(C)S(=O)(=O)c1ccc2c(c1)n(C)c(=O)c(=O)n2C,3,-1,0,1,-1,10
CC1(C)OC(C(O)(c2ccccc2)c2ccccc2)[C@@H](C(O)(c2ccccc2)c2ccccc2)O1 (stereo partly drawn),-2,-1,1,-1,-4,2
CN(Cc1cccs1)C(=O)CCNS(=O)(=O)c1ccc(Br)cc1,2,4,32*,.,10,14
O=Cc1nc(-c2ccccc2Cl)n2ccccc12,-5,3,1,-2,-2,5
CCCCN(CC(=O)NC1CCCC1)C(=O)C(=O)Nc1ccc2c(c1)OCCO2,6,12,1,1,-6,3
S=c1[nH]nc(Cc2ccccc2)n1-c1ccccc1,0,-8,16,-1,0,2
COc1ccccc1CCCNC(=O)C1CCC(=O)N(CCc2cccc(F)c2)C1 (stereo not drawn),-2,3,10,-1,0,-2
Cc1oc(C)c2c(=O)ccc3c(c12)OC(N)=C(C#N)C3c1ccc(F)cc1 (stereo not drawn),-4,32*,-2,4,1,-3
O=S(=O)(Nc1ccc(F)cc1)c1ccc(NC(=S)Nc2ccccc2)cc1,0,25*,-2,-12,2,2
COc1cc(/C=N/NC(=O)c2cc(-c3ccccc3)sc2N)cc(OC)c1OC,8,26*,.,15,.,.
COc1ccc(C(=O)c2sc(NC(C)C)nc2N)cc1OC,-4,1,3,-4,4,8
CCOC(=O)c1ccc(S(=O)(=O)N2CCN(Cc3cc4c(cc3O)OCO4)CC2)cc1,-3,4,-6,.,-5,6
FC(F)(F)c1ccc2c(c1)NCC1CCCN21 (stereo not drawn),2,27*,1,4,86*,22
O=[N+]([O-])c1cc(S(=O)(=O)N2CCCC2)ccc1O,2,3,-1,2,4,-9
O=C(CC1CC2CCC1C2)Nc1nc(-c2ccccn2)cs1 (stereo not drawn),-5,5,55*,4,6,2
CCC(=O)N1CCN(c2ccc(NC(=S)NC(=O)COc3ccccc3)cc2)CC1,8,11,1,-5,8,2
Cn1nnc(NC(=O)CSc2ccc(Cl)cc2)n1,-1,3,25*,-4,-8,-1
CC1(C)CC(=O)c2sc(NS(=O)(=O)c3ccc(Br)cc3)nc2C1,-1,-23,27*,-1,9,6
COc1ccc(S(=O)(=O)N2CCCCCC2)cc1C(=O)NCCOc1ccc(C)cc1,28*,0,8,-2,5,1
CCOc1ccc(N=C/C=C/c2ccccc2)c(O)c1,58*,32*,0,2,0,2
Cn1c(SCc2ccc(Br)cc2)nnc1-c1cccs1,8,2,24*,0,0,-1
COc1ccc(S(=O)(=O)Nc2ccc3c(c2)C(=O)N([C@H](C)CO)C[C@H](C)[C@@H](CN(C)S(=O)(=O)c2ccc(F)cc2)O3)cc1,.,6,29*,.,1,2
O=C(CSc1nc2ccccc2n1-c1ccccc1)Nc1ncc(Cl)cc1Cl,0,27*,3,5,-9,4
COC(=O)/C=C1\S/C(=N/NC(=O)c2ccccc2)NC1=O,2,1,2,6,-5,2
Cc1ccc(CN2CCC(n3nccc3NC(=O)CCOc3ccccc3)CC2)o1,-1,0,2,-5,4,3
SMILES,PME-1 primary,pPAFAH FP inh,PAFAH1B2 inh,Fam108B inh,PAFAH2 FP inh,PAFAH1B3 FP inh
CCOc1ccc(-n2cc(-c3ccccc3)c3c(=S)nc[nH]c32)cc1,17,28*,3,-4,3,3
CCN(C(=O)CSc1ccccn1)C1CCCCC1,.,1,11,.,2,2
CCN(CCO)c1nc(SC)nc2c1sc1nc(-c3ccco3)c3c(c12)CCC3,-5,32*,-1,5,0,-3
NC(=S)n1[nH]c(-c2ccc([N+](=O)[O-])cc2)c(N=Nc2ccccc2[N+](=O)[O-])c1=O,.,.,9,.,17,12
c1ccc(CNc2nc(CN3CCOCC3)nc3scc(-c4ccccc4)c23)cc1,-1,34*,4,6,0,1
O=C(NCCN1CCN(C(=O)c2ccc(F)cc2)CC1)C(=O)NCc1ccccc1,-4,-3,7,-5,-2,3
COc1ccc(C(=O)Nc2nc(-c3cccs3)cs2)cc1,-20,-4,1,-4,-1,4
O=C(CCCN1C(=O)/C(=C\c2ccccc2)SC1=S)Nc1ccc(O)cc1C(=O)O,9,13,64*,0,6,3
O=C(Nc1ccc(C(=O)N2CCOCC2)cc1)c1cccc([N+](=O)[O-])c1,-1,1,0,2,3,2
COc1cc(/C=N/NC(=S)Nc2cccc(S(=O)(=O)N(C)C)c2)cc(OC)c1O,29*,9,5,4,3,4
Nc1ccc(C(=O)OCCCc2nc3ccccc3[nH]2)cc1,-2,4,-6,3,19,3
CN(C)S(=O)(=O)c1ccc(C(=O)OCC(=O)Nc2ccc3c(c2)OCO3)cc1,1,4,2,.,-4,5
Cc1ccc(NC(=O)CS(=O)CC(=O)Nc2ccccc2-c2ccc(C)o2)cc1 (stereo not drawn),35*,5,18,4,-5,4
CCc1ccc(S(=O)(=O)NCc2csc(C)n2)cc1,.,.,4,.,-8,6
Clc1ccc(-c2csc3ncnc(NCCN4CCOCC4)c23)cc1,-3,-2,1,3,4,2

# High-throughput results (PubChem)
